HMGR II inh = E. faecalis class II HMG-CoA reductase inhibition. purified E. faecalis HMGR, NADPH absorbance 340 nm kinetic. 190,000 compounds, 0.41% hits. inhibition, % at 10 µM;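 active means inhibition above a set limit, the median over all tested compounds plus 3 SD, cut at about 9.5% in these data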;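 further: enzyme runs in reverse so mevalonate oxidation gives rising NADPH absorbance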
14-3-3 Bad inh = disrupts binding of bovine 14-3-3 zeta to phospho-Bad peptide; P63103; 220,000 compounds, 0.71% hits; TR-FRET 14-3-3zeta/Dy647-pBad peptide displacement, 1 h; inhibition, % at 21.7 µM;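 active means inhibition above about 70%, limit read from the data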
Target sequence (P63103 whole entry, looked up): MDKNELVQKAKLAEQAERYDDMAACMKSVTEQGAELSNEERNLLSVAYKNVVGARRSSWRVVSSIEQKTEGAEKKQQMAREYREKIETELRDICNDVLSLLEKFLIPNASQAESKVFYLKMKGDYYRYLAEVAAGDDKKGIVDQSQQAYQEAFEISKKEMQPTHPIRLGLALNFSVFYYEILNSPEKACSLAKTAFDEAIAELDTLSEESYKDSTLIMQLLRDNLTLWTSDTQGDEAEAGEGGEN
dFosB activator = mouse delta FosB homodimer activation; AID 493131; P13346; 340,000 compounds, 0.99% hits; purified delta FosB, TAMRA-CDK5 oligo fluorescence polarization; percent of positive-control signal above neutral wells; activation, % at 25 µM;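 active means mean activation above about 17%, with every replicate also reaching it, limit read from the data, passing the limit was not always enough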
p47phox inh = blocks human p47phox regulatory protein of NADPH oxidases | P14598 | 220,000 compounds, 0.53% hits | AID 1274 | p47phox/p22phox peptide binding, fluorescence polarization, 2 h | inhibition, % at 24.7 µM;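 active means inhibition above about 30%, limit read from the data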
Of the large screens only hits and unclear results are named; the others gave an inactive call. This is a sample that favours compounds with a hit; in the whole collection about 1.9% have one here.

CCCn1cc(C(=O)O)cn1	HMGR II inh 14.4
COC(=O)C1=C(c2cc3ccccc3o2)C[C@@H]2CC[C@H]1N2C(=O)NCCNC(C)=O	none (no result: HMGR II inh, 14-3-3 Bad inh, p47phox inh)
CCC(C)N1C(=O)/C(=C\c2cnc(N(C)C)nc2)C(=O)NC1=S (configuration not stated)	none
CCOc1cc2c(cc1OCC)-n1cccc1C(c1ccc(C(C)C)cc1)NC2 (configuration not stated)	dFosB activator 23.9 (no result: HMGR II inh, 14-3-3 Bad inh, p47phox inh)
CC(=O)c1cn(Cc2ccc(F)cc2)c2ccccc12	none (no result: HMGR II inh, 14-3-3 Bad inh, p47phox inh)
Nc1cncc(C(=O)O)c1	none
COc1cc(C2c3cc(O)c(OC)cc3CC3C(=O)OCC32)ccc1O (configuration not stated)	none (no result: HMGR II inh, 14-3-3 Bad inh, p47phox inh)
CCCCOc1ccc(CN2CCN(CC)CC2)cc1	14-3-3 Bad inh 85.7
C=CCN1C(=O)/C(=C/c2ccc3c(c2)CCCN3CCC)C(=O)NC1=S	p47phox inh 42.9
CCN1C(=O)N(CC)C(=O)C2(Cc3ccccc3N3CCN(c4ccccc4)CC32)C1=O (configuration not stated)	none (no result: HMGR II inh, dFosB activator)
CC(Cc1ccccc1)[n+]1cc(/N=C(\[O-])N(C)C)on1 (configuration not stated)	14-3-3 Bad inh 85.5
Cc1c(CCN)ccc2c1[nH]c1ccccc12	none (no result: HMGR II inh)
O=c1[nH]c(O)c(/C=C2/C=CC(c3cc(Cl)ccc3Cl)=N2)c(=O)[nH]1	p47phox inh 50.0 (no result: HMGR II inh)
CCN(CC)c1ccc(/C=N/c2sc3c(c2C#N)C2CCN3CC2)c(O)c1	p47phox inh 73.8
O=S(=O)(c1ccccc1)N1CCCCC1c1cccnc1 (configuration not stated)	p47phox inh 43.4
Cc1ccc(O)c(C)c1	none (no result: HMGR II inh, 14-3-3 Bad inh, p47phox inh)
Nc1ccc(S(=O)(=O)N2CCCCC2c2cccnc2)cc1 (configuration not stated)	none
O=c1[nH]c(O)c(C=NC2CCCCC2)c(=O)[nH]1	none (no result: HMGR II inh)
N=Cc1c(O)n(-c2ccc(C34CC5CC(CC(C5)C3)C4)cc2)c(=O)[nH]c1=O	dFosB activator 45.9
O=C(Cn1nc(-c2ccccc2)ccc1=O)N1CCC2(CC1)OCCO2	none
CN1CCN(c2ccc(N)cc2Cl)CC1	dFosB activator 33.1
CN1C(=O)/C(=C\c2ccc(N3CCCCCC3)cc2)C(=O)NC1=S	none (no result: HMGR II inh)
CNC(=O)Oc1ccc(-c2cn3cc(C)ccc3n2)cc1	none
c1ccc(CNc2c3c(nc4ccccc24)CCC3)cc1	none (no result: HMGR II inh)
CCC(C)N1C(=O)/C(=C\c2ccc(N3CCCCCC3)cc2)C(=O)NC1=S (configuration not stated)	p47phox inh 56.5
C/C(=C\c1ccc(N(C)C)cc1)[N+](=O)[O-]	none
CN1C2c3ccccc3C3C4c5ccccc5C(C31)C(C2[N+](=O)[O-])N4C (configuration not stated)	p47phox inh 91.8 (no result: HMGR II inh)
CCCCCCCCCOc1ccc2[nH]cc(CCN)c2c1	p47phox inh 92.0 (no result: dFosB activator)
O=C1NC(=O)C2(Cc3ccccc3N3CCCC32)C(=O)N1 (configuration not stated)	none
CCC(C)N1C(=O)/C(=C\c2cc3c4c(c2)CCCN4CCC3)C(=O)NC1=S (configuration not stated)	p47phox inh 62.7
CCOC(=O)c1c(/N=C/c2c(O)n(-c3ccccc3F)c(=S)[nH]c2=O)sc2c1CCCC2	dFosB activator 22.7
O=C(Nc1ccc(Cl)cc1C(=O)c1ccccc1)c1ccccc1	none
CCN1C(=O)/C(=C\c2ccc([N+](=O)[O-])s2)C(=O)NC1=S	HMGR II inh 10.8, 14-3-3 Bad inh 94.3 (no result: dFosB activator)
CCCNc1nc(OC)nc(N2CC3CC(C2)c2cccc(=O)n2C3)n1 (configuration not stated)	HMGR II inh 9.9
CC(C)C[C@H](NC(=O)[C@@H]1CCCN1C(=O)[C@@H](N)Cc1ccc(O)cc1)C(=O)NCC(N)=O	HMGR II inh 18.2
CC1(C)CC(=O)C(C=NCCN2CCN(C(=O)Cc3ccc(F)cc3)CC2)=C(O)C1	none
CCOc1cc2c(cc1OCC)-n1cccc1C(c1ccc(F)cc1)NC2 (configuration not stated)	none (no result: HMGR II inh, 14-3-3 Bad inh, p47phox inh)
O=C(C1CC(=O)N(C2CCCCCCC2)C1)N1CCC2(CC1)OCCO2 (configuration not stated)	p47phox inh 34.5
CN1C(=O)N(C)C(=O)C2(Cc3cc(N)ccc3N3CCN(c4ccccc4F)CC32)C1=O (configuration not stated)	14-3-3 Bad inh 82.3 (no result: dFosB activator)
CN1CCN2c3ccc(N)cc3CC3(C(=O)NC(=O)NC3=O)C2C1 (configuration not stated)	14-3-3 Bad inh 95.8 (no result: HMGR II inh, dFosB activator)
O=C1NC(=S)NC(=O)C1C1CCCCC1	none (no result: HMGR II inh)
CN(C)c1ccc(/C=C/[N+](=O)[O-])cc1	p47phox inh 43.0
